# Assay outcomes from PubChem BioAssay.
# Compounds with a hit are over-represented: about 0.86% of the library has one in this group of screens.
# TAR Tat displ – HIV-1 TAR-Tat binding disruption. HIV-1 TAR RNA, Tat peptide displacement FRET; stronger effect = higher value. z-score (concentration not given with the values). 100,000 compounds, 0.6% hits. AID 1259389; active = z-score of 3 or more in at least 2 runs
# CDC25B CDK2 inh – human CDC25B-CDK2/CyclinA binding inhibition; AID 1259370; HTRF CDC25B-CDK2/CyclinA binding, anti-His/anti-Flag; stronger effect = higher value; z-score (no concentration beside the values); P30305+P24941; 94,000 compounds, 0.72% hits; in the data active = z-score above about 3.2
# Numbers stand for hits; - = inactive; . = no result given; + = active, no number.
SMILES,TAR Tat displ,CDC25B CDK2 inh
Cc1sc2ncn(CC(=O)N3CCOCC3)c(=O)c2c1S(=O)(=O)N1CCOCC1,-,-
O=C(Nc1nccs1)c1ccc(N2C(=O)CCS2(=O)=O)cc1,-,-
CN1C(=O)c2ccccc2Sc2cc(NC(=O)C3CC(=O)N(c4cccc(Cl)c4)C3)ccc21 (centres undefined),-,.
O=S(=O)(Nc1ccc2c(c1)N(S(=O)(=O)c1ccccc1)CCC2)c1cccc(Cl)c1,-,.
Cn1cc(NC(=O)NC2CCCCC2)c2ccccc2c1=O,-,19
C=CCSc1nnc2cc(C)c3cccc(C)c3n12,-,-
CCOC(=O)N1CCc2c(sc3c2C(=O)NC(c2ccccc2)N3)C1 (centres undefined),-,-
CN(C)c1ccc(C2CC(=O)C=C(NCCc3ccccn3)C2)cc1 (centres undefined),.,-
Cc1cc(C)c2c(=O)cc(CSc3nnc(NC(=O)c4cccs4)s3)[nH]c2c1,-,.
Cc1nc(N2CCC(C(=O)O)CC2)c2c(C)c(C)sc2n1,4.8,.
COc1cccc(N2C(=O)c3cccnc3C2Nc2cc(Cl)c(OC)cc2OC)c1 (centres undefined),-,.
O=C(NCCCO)Nc1ccc2nc(-c3ccccc3)c(-c3ccccc3)nc2c1,.,-
COc1ccccc1C1NC(=O)c2c(sc3c2CCN(C)C3)N1 (centres undefined),-,4.5
N#CC1=C2SCN(C3CCCCC3)CN2C(=O)CC1c1ccccc1 (centres undefined),-,-
COc1ccc(Br)cc1C1CC(=O)N2CN(c3ccccc3)CSC2=C1C#N (centres undefined),-,7.6
CCc1ccc(C(=O)c2cnc3cc4c(cc3c2N2CCCC2)OCO4)cc1,-,-
CCn1c(SCC(=O)Nc2nc(C)cs2)nnc1-c1cc2ccccc2o1,5.3,.
COc1ccc(N2CSC3=C(C#N)C(c4cccc(Br)c4)CC(=O)N3C2)c(OC)c1 (centres undefined),-,-
CCOc1cc(C2CC(=O)N3CN(c4ccc(OC)cc4OC)CSC3=C2C#N)ccc1O (centres undefined),-,3.12
CC1=C(C(=O)NCCCN(C)C2CCCCC2)C2(CCN(S(C)(=O)=O)CC2)OC1=O,-,.
O=C(Nc1ccc2oc(-c3c(F)c(F)c(F)c(F)c3F)nc2c1)c1cccc2ccccc12,.,-
CCN(CC)c1c(S(=O)(=O)c2ccccc2)cnc2ccc(OC)cc12,-,-
N.N.O=C(O)C1(C(=O)O)CCC1.[Pt+2],.,+
CCn1c2ccccc2c2cc(CN3CCN(S(C)(=O)=O)CC3)ccc21,-,-
CN1C(=O)C2(/C(=C(/O)c3ccccc3)C(=O)C(=O)N2CCN2CCOCC2)c2ccccc21 (centres undefined),-,-
SMILES,TAR Tat displ,CDC25B CDK2 inh
Clc1cc(N2CCOCC2)nc(N2CCOCC2)n1,.,-
O=C(Nc1nn2c(-c3ccco3)nnc2s1)c1ccco1,22,-
O=C(COCc1cc(-c2ccco2)on1)NCc1ccco1,-,.
COc1ccc2c(c1)OCC(Cc1ccc(OC)c(OC(C)=O)c1)C2=O (centres undefined),-,.
CCS(=O)(=O)c1oc(-c2cccs2)nc1S(=O)(=O)c1ccc(F)cc1,-,-
O=C(Nc1nnc(SCCN2C(=O)c3ccccc3S2(=O)=O)s1)c1ccccc1,-,-
COc1ccc(CN2CSC3=C(C#N)C(c4ccc(F)cc4)CC(=O)N3C2)cc1 (centres undefined),-,3.64
O=C1CCC(=O)N1CCCn1c2ccccc2c2nc3ccccc3nc21,-,14
O=C(O)c1cc(-c2ccc(O)c(O)c2)nc2n[nH]c(-c3ccccc3)c12,19.2,-
Cc1ccc(C)n1-c1cccc(N)c1,-,-
CCOC(=O)N1CCN([C@H]2CS(=O)(=O)C[C@@H]2S(=O)(=O)c2ccc(Cl)cc2)CC1,-,-
NNC(=O)Cc1csc(-c2cccc(-n3cccc3)c2)n1,.,16.5
Cc1ncc(-c2ccc(S(=O)(=O)N3CCCc4ccccc43)cc2)o1,-,.
COc1ccc(OC)c(NC(=O)C2=Cc3sc(C)c(C)c3CS2)c1,-,.
COc1cccc(C2CC(=O)N3CN(c4ccccc4)CSC3=C2C#N)c1OC (centres undefined),-,3.5
CC1(C)Cc2nc3sc4c(=O)n(CCc5ccccc5)cnc4c3cc2CO1,-,.
O=C(O)c1ccc(Nc2cc(N3CCOCC3)c3noc4c3c2C(=O)c2ccccc2-4)cc1,31.5,11.3
CCOC(=O)C(=O)N1N=C(C2CCCCC2)CC1(O)C(F)(F)F (centres undefined),.,-
CCOCCCNc1oc(/C=C/c2ccc(F)cc2)nc1C#N,-,-
COc1cccc(C[C@H]2NC[C@H](O)[C@H]2OC(C)=O)c1,3.8,.
O=S(=O)(c1ccc2[nH]c3c(c2c1)CCCC3)N1CCCCC1,-,.
O=C(Nc1ccccc1F)C1(c2cccs2)CCOCC1,-,.
CC(C)=CCC/C(C)=C/CC/C(C)=C/CC/C(C)=C/CC/C(C)=C/CC/C(C)=C/CC/C(C)=C/CC/C(C)=C/CC/C(C)=C/CO,32,.
CC(=O)Nc1nn2c(-c3ccco3)nnc2s1,-,-
CC1(C)CC(=O)C2=C(C1)NC1=C(C(=O)c3ccccc31)C2c1cccs1 (centres undefined),-,-
SMILES,TAR Tat displ,CDC25B CDK2 inh
O=C(Nc1ccc2c(c1)C(=O)c1ccccc1C2=O)c1ccccc1,.,-
COc1cc2c(cc1OC)C1=C(C#N)CN(c3ccc(C)c(C)c3)CN1CC2,-,15
Cc1c(C(=O)C(=O)Nc2ccc3c(c2)OCCO3)c2ccccc2n1C,-,-
CC1CCC(NC(=O)C2(C)Cn3c(cc4sccc43)C(=O)N2C2CCCC2)CC1 (centres undefined),-,-
CCOC(=O)N1CCc2c(sc3c2C(=O)NC(c2cccc(Br)c2)N3)C1 (centres undefined),-,6.4
Cc1c(Cl)cccc1N1CSC2=C(C#N)C(c3cccs3)CC(=O)N2C1 (centres undefined),-,7.9
Cc1ccc(S(=O)(=O)Nc2ccc(O)c3ncccc23)cc1,-,15
Cc1ccccc1Cn1c(/C=C/c2ccco2)nc2ccccc21,-,3.55
COC(=O)C[C@@H]1C2(C)C(=O)[C@@H](CC3=C4CC(O)O[C@@H](c5ccoc5)[C@]4(C)CCC32)[C@H](O)C1(C)C (some centres undefined),-,.
CC1CCC(NC(=O)C2(C)Cn3c(ccc3-c3ccco3)C(=O)N2Cc2cccs2)CC1 (centres undefined),-,.
CCOc1c(Br)cc(CNc2ccc3[nH]c(=O)[nH]c3c2)cc1OC,-,8.47
CCOC(=O)C1CCN(c2cc(NCCCC(=O)O)c3c4c(onc24)-c2ccccc2C3=O)CC1,24,14
Cc1c(C(=O)O)sc2ncnc(NCCC(C)C)c12,10.1,.
COc1ccc(Nc2ncnc3c2cnn3-c2ccc(F)cc2)cc1Cl,-,.
CC(=O)N1N=C(c2cccc3ccccc23)OC1c1cc(C)nc2ccccc12 (centres undefined),-,.
COc1ccc2ncc(S(=O)(=O)c3ccc(C)c(Cl)c3)c(OC)c2c1,-,-
CCNc1cc(N2CCN(CCO)CC2)c2noc3c2c1C(=O)c1ccccc1-3,15.5,8.13
N#CC1=C2SCN(c3ccc(Br)cc3)CN2C(=O)CC1c1ccccc1 (centres undefined),-,5.95
Cc1ccc(C)n1-c1ccc(O)c(C(=O)O)c1,33,-
O=C1COc2cc(-c3c(N4CCCC4)c(=O)c3=O)ccc2N1,11,.
CSc1cccc(N2C(=O)N(Cc3ccccc3C)C3CS(=O)(=O)CC32)c1 (centres undefined),-,.
